The inhibition is the relative decrease from the control value, in per cent.

This passage reports inhibition results from ChEMBL document CHEMBL1961873, “Compounds: GSK PKIS; Assays: Nanosyn kinase panel” (2012).

Test [1] deals with RAC-alpha serine/threonine-protein kinase (Homo sapiens) (UniProt P31749). As to conditions: at 0.1 µM.
Test [2] shares this target. The conditions noted are these: at 1 µM.
Test [3] addresses RAC-beta serine/threonine-protein kinase (Homo sapiens) (UniProt P31751). As to conditions: at 0.1 µM.
Test [4] shares this target. The conditions noted are these: at 1 µM.
The target in test [5] is RAC-gamma serine/threonine-protein kinase (Homo sapiens) (UniProt Q9Y243). As to conditions: at 0.1 µM.
RAC-gamma serine/threonine-protein kinase (Homo sapiens), sequence (Q9Y243 whole entry): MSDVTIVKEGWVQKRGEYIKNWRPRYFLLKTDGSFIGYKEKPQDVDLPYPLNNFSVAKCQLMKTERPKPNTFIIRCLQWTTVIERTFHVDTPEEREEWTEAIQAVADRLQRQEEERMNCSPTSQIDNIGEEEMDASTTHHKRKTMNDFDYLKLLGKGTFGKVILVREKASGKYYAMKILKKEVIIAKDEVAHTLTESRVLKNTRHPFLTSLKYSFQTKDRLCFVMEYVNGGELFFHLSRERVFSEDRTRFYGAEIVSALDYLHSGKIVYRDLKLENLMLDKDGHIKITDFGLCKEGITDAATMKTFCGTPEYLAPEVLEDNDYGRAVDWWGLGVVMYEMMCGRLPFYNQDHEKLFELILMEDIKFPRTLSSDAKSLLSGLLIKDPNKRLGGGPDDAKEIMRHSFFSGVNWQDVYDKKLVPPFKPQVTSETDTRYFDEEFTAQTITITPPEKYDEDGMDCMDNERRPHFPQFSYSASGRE
The target is the same in test [6]. As to conditions: at 1 µM.
Test [7] concerns the target G protein-coupled receptor kinase 6 (Homo sapiens) (UniProt P43250). As to conditions: at 0.1 µM.
The target is the same in test [8]. As to conditions: at 1 µM.
Test [9] has as its target T1, Rhodopsin kinase GRK7 (Homo sapiens) (UniProt Q8WTQ7).
T1 sequence (whole entry): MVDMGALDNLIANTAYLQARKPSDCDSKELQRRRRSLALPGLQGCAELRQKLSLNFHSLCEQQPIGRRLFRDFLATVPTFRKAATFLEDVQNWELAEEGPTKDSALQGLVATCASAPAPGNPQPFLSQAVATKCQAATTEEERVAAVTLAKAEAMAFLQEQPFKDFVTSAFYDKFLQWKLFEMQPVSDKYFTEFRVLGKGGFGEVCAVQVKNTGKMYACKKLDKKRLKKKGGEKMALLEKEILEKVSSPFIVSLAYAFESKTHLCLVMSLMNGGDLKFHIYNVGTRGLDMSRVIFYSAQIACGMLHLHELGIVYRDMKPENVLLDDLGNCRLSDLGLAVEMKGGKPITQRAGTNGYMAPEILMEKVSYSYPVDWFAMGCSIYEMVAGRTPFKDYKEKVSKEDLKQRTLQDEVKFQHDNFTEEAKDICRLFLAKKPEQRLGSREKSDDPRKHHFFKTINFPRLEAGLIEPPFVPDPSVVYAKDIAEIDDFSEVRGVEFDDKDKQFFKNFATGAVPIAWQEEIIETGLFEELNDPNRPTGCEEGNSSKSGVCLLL
The conditions noted are these: at 0.1 µM.

The target of test [10] is T1, Rhodopsin kinase GRK7 (Homo sapiens). The conditions noted are these: at 1 µM.
The target of test [11] is Serine/threonine-protein kinase MRCK alpha (Homo sapiens) (UniProt Q5VT25). As to conditions: at 0.1 µM.
The target is the same in test [12]. The conditions noted are these: at 1 µM.
For test [13], the target named is Serine/threonine-protein kinase MRCK beta (Homo sapiens) (UniProt Q9Y5S2). The conditions noted are these: at 0.1 µM.
Serine/threonine-protein kinase MRCK beta (Homo sapiens), sequence (Q9Y5S2 whole entry): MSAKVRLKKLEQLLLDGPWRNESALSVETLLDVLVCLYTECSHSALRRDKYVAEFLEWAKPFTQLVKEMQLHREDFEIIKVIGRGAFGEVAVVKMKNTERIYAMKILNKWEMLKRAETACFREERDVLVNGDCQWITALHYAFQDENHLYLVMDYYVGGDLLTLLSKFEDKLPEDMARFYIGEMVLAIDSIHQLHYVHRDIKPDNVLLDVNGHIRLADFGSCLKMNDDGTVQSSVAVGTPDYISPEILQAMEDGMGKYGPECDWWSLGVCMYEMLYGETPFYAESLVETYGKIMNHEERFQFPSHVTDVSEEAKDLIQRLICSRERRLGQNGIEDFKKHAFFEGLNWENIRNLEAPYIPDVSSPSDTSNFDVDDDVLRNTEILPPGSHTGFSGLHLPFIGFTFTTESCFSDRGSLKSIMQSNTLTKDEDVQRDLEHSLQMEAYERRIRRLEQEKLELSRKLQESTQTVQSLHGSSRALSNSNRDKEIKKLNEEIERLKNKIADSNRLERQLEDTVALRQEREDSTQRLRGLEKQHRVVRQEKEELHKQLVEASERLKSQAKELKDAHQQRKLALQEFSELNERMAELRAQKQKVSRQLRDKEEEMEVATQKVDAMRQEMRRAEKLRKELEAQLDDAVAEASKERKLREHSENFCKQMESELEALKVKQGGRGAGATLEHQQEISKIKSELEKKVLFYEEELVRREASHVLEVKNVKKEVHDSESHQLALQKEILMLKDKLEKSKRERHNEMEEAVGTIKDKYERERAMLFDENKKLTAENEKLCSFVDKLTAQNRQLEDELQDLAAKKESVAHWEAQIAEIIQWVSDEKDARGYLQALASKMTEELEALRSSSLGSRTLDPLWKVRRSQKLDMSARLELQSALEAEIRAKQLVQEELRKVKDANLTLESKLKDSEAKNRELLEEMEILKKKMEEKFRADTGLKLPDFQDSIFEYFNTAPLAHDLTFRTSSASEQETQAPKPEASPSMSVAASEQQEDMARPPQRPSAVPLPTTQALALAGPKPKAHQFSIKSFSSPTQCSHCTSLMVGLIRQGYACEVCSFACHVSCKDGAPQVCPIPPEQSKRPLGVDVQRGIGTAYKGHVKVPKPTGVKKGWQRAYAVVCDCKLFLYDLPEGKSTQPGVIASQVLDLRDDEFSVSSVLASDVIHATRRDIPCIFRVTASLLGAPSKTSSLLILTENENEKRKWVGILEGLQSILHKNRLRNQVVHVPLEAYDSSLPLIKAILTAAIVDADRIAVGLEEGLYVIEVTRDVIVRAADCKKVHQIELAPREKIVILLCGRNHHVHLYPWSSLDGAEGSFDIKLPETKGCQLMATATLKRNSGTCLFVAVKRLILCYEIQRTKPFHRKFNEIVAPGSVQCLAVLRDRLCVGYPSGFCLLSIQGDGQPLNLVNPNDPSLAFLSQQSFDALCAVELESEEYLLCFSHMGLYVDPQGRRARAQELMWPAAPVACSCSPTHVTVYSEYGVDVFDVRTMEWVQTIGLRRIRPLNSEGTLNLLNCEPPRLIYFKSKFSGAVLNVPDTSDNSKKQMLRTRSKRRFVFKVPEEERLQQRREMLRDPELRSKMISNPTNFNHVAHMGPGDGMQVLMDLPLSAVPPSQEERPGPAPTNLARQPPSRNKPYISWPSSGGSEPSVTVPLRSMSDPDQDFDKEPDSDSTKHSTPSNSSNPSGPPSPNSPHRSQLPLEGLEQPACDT
For test [14] the target is unchanged. The conditions noted are these: at 1 µM.
The target in test [15] is Ribosomal protein S6 kinase alpha-5 (Homo sapiens) (UniProt O75582). The conditions noted are these: at 0.1 µM.
Ribosomal protein S6 kinase alpha-5 (Homo sapiens), sequence (O75582 whole entry, looked up): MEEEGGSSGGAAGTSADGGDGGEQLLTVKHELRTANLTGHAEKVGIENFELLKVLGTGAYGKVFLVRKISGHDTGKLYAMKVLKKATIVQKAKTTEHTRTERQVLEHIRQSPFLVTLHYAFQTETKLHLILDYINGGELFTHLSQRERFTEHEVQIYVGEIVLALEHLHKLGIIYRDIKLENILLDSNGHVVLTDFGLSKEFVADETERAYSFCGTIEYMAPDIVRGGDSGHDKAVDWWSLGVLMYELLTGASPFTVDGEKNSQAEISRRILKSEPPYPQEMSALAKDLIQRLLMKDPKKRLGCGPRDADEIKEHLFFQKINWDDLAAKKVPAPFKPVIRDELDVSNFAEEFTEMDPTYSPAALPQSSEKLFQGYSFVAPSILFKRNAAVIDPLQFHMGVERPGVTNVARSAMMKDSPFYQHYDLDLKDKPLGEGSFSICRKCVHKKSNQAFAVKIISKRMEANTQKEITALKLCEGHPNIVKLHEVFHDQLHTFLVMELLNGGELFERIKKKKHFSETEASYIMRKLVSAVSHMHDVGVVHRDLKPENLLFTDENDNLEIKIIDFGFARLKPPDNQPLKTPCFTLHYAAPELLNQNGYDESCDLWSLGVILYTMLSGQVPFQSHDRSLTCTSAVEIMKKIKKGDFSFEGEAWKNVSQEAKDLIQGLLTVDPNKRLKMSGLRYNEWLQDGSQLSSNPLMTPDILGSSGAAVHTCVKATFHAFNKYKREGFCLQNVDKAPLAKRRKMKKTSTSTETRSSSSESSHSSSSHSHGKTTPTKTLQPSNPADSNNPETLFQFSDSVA
Test [16] has the same target. The conditions noted are these: at 1 µM.
For test [17], the target named is Ribosomal protein S6 kinase alpha-4 (Homo sapiens) (UniProt O75676). The conditions noted are these: at 0.1 µM.
Ribosomal protein S6 kinase alpha-4 (Homo sapiens), sequence (O75676 whole entry, looked up): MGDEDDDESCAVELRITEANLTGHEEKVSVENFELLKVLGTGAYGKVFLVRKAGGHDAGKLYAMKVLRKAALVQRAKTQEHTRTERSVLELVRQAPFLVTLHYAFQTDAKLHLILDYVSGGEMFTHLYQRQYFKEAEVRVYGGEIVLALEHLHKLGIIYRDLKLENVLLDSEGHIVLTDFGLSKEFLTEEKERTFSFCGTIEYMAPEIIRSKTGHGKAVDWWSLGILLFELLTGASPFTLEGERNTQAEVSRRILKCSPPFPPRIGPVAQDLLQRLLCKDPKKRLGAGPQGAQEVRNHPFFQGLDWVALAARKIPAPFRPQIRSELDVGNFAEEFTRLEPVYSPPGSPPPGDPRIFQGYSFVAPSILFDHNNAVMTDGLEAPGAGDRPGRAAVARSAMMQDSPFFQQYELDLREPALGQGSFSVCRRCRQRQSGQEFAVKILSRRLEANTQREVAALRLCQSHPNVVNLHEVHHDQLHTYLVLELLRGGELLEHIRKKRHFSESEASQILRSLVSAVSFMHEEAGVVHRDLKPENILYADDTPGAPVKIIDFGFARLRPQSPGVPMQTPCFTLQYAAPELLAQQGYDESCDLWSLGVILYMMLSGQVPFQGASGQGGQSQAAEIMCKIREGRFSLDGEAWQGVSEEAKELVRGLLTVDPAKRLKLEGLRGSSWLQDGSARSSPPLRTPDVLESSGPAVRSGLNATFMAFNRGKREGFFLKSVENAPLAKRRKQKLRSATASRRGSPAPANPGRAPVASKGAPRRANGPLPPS
The target is the same in test [18]. As to conditions: at 1 µM.
In test [19] the target is Ribosomal protein S6 kinase beta-1 (Homo sapiens) (UniProt P23443). As to conditions: at 0.1 µM.
For test [20] the target is unchanged. The conditions noted are these: at 1 µM.

RAC-beta serine/threonine-protein kinase (Homo sapiens), sequence (P31751 whole entry): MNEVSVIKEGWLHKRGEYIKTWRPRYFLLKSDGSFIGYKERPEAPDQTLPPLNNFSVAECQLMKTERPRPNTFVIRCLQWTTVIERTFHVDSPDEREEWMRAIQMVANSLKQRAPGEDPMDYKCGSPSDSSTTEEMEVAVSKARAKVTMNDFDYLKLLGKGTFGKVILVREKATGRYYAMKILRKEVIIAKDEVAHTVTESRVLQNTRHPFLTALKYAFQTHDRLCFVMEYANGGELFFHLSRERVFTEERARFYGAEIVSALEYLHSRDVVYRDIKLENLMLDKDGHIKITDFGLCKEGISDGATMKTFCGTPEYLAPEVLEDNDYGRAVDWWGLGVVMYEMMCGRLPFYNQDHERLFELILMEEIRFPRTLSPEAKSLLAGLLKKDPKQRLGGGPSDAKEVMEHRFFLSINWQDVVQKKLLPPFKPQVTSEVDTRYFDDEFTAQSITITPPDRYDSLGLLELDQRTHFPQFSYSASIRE
RAC-alpha serine/threonine-protein kinase (Homo sapiens), sequence (P31749 whole entry): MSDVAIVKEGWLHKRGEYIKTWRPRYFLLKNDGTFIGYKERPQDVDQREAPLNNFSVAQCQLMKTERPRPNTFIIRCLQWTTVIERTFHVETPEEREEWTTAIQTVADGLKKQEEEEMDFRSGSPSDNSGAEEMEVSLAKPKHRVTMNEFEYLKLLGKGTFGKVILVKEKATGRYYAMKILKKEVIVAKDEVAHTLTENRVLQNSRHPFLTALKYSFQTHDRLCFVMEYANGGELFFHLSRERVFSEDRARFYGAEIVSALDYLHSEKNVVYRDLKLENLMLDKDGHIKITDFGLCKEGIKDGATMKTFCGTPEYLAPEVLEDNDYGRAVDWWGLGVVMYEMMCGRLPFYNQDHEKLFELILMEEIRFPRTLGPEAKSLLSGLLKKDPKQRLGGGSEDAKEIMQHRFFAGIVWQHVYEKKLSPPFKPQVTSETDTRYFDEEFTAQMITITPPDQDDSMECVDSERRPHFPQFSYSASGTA

For the molecule `NS(=O)(=O)c1cccc(-c2cc3ccncc3cc2OCc2ccccc2)c1`, the inhibition in test [1] came out at 1.37%; in test [2], 0.84%; in test [3], 1.79%; in test [4], 2.65%; in [5] it was 2.96%; in test [6], 0.32%. The inhibition was 0.24% in test [7]; 2.95% in [8]; 2.9% in [9]; 4.85% in test [10]; 0.79% in test [11]; -0.95% in test [12]. In addition, the inhibition in [13] stood at 1.07%; in [14], 0.42%; in test [15], 6.93%; in test [16] it was 5.54%; in test [17], 2.88%; in [18], 6.76%. For the same molecule, the inhibition in test [19] was found to be 1.84%; in test [20], 1.18%.
Consider `C[C@@H](Oc1cc(-n2cnc3ccc(OC[C@@H](O)CO)cc32)sc1C(N)=O)c1ccccc1Cl`, for which the inhibition is -0.94% in test [1]; -0.9% in test [2]; -0.48% in test [3]; -0.32% in test [4]; 0.07% in test [5]; -0.44% in test [6]. Further, the inhibition in [7] is 1.08%; in [8] it was 4.23%; in test [9] it was -4.63%; in [10], 3.37%; in test [11], -0.35%; in test [12], 4.31%. Moreover, the inhibition in test [13] was 1.02%; in test [14], 3.59%; in [15], -1.23%; in test [16], -0.54%; in test [17], 0.35%; in [18], 1.7%. Further, the inhibition in test [19] was found to be 0.75%; in test [20] it was 1.5%.
As for `COC(=O)c1ccc2c(c1)C(=Cc1cc(Br)c(O)c(Br)c1)C(=O)N2`, the inhibition came to 0.91% in test [1]; 0.66% in [2]; 0.67% in test [3]; 1.05% in [4]; 1.09% in test [5]; 2.88% in test [6]. The inhibition in test [7] came out at 7.82%; in [8], 43.5%; in test [9], 12.8%; in [10], 28.4%; in [11], 5.51%; in test [12], 5.34%. In addition, the inhibition was -0.51% in test [13]; -0.15% in [14]; 7.14% in test [15]; 12.2% in test [16]; 2.52% in test [17]; 6.18% in [18]. The inhibition in [19] is 1.57%; in [20], 3.47%.
As to `C[C@@H](Oc1cc(-n2cnc3ccc(OCC4CCN(C)CC4)cc32)sc1C(N)=O)c1ccccc1C(F)(F)F`, the inhibition in [1] is -0.94%; in test [2] it was -1.34%; in test [3], -1.9%; in [4], -0.71%; in [5], -1.91%; in test [6], 1.79%. For the same molecule, the inhibition in test [7] is -1.55%; in [8], -1.03%; in test [9], 2.15%; in test [10], -2.25%; in test [11], 0.6%; in test [12], 5.18%. The inhibition in test [13] was 0.07%; in test [14], 0.75%; in test [15], -2.08%; in test [16], -0.6%; in [17] it was 0%; in test [18] it was 2.52%. Further, the inhibition is 0.24% in test [19] and 5.55% in test [20].
Take `Cc1ccc2c(c1)/C(=N/Nc1ccc(S(N)(=O)=O)cc1)C(=O)N2`: the inhibition in test [1] is 0.76%; in [2], -0.7%; in [3], 2.19%; in test [4], -0.04%; in test [5], -1.25%; in test [6] it was 0.38%. The inhibition is -0.52% in test [7]; -1.05% in test [8]; 0.29% in test [9]; 4.95% in [10]; 0.22% in [11]; 1.3% in test [12]. The inhibition in test [13] is -0.79%; in [14] it was 1.36%; in [15], 0.95%; in [16], 1.23%; in [17], -1.41%; in [18], 2.32%. Also, the inhibition was determined as 0.52% in [19] and 2.59% in [20].
Consider `c1ccc(Cc2nc3ccc(Nc4ncnc5ccccc45)cc3[nH]2)cc1`, for which the inhibition in test [1] was found to be 0.62%; in [2], 0.65%; in [3] it was 1.38%; in test [4], 1.4%; in test [5], 1.19%; in test [6], 0.88%. The inhibition in test [7] is 3.39%; in test [8], 3.05%; in test [9] it was 0.46%; in test [10], -1.96%; in [11], -0.57%; in test [12], -0.25%. Also, the inhibition was -0.96% in test [13]; -0.17% in test [14]; 2.76% in [15]; 4.26% in test [16]; 0.49% in [17]; 2.83% in test [18]. For the same molecule, the inhibition in test [19] was determined as 0.76%; in test [20] it was 2.79%.
`Cc1cc(Cl)cc2c1NC(=O)C2=NNc1ccc(S(N)(=O)=O)cc1`: the inhibition in test [1] worked out at 0.38%; in [2], 0.03%; in test [3], 0.6%; in [4], 1.11%; in test [5], 0.3%; in [6], 0.71%. The inhibition turned out to be 7.71% in test [7]; 11% in test [8]; 5.48% in test [9]; 13.2% in test [10]; 0.98% in test [11]; 2.69% in test [12]. Besides, the inhibition in [13] is 0.17%; in test [14], -0.38%; in [15], 3.06%; in test [16] it was 2.08%; in test [17] it was 2.85%; in [18], 3.47%. Moreover, the inhibition in [19] turned out to be 0.25%; in test [20], 2.34%.
